Source: the supplement of paper PMC6555819

The sequences below were run on VDR:RXRa (NR concentration 270 nM, RXRa partner concentration 90 nM) (assay: PBM binding z-score (relative to random genomic background probes); higher = stronger binding; sequences stand for … in GC…GCGATTGACAGCGTAGAATGAAGG).
Method: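 Protein-binding microarray (Agilent 4x180K custom design, double-stranded 60-nt probes: 5' GC cap, 34-nt variable region, 24-nt constant primer region; full probe sequence given). Purified or IVT nuclear receptor:RXRα heterodimers (3:1 NR:RXRα, mostly 270:90 nM) or homodimers were incubated for 1 h in PBS with 2% milk and no ligand, then detected with Alexa488 antibodies. Fluorescence from o1-orientation probes (~5 replicates averaged) was converted to z-scores against 500 random hg19 background probes. Variable regions are seed direct-repeat (DR0–DR5) sites, all their single-nucleotide variants and half-site ablations.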
Work on TCGAGTAGGTTACGGGGGTATTCAGGGATGAAGA yielded a PBM binding z-score of 2.64. For CGATCTAGGTCAAAGGACAGTGAAAGGCGACGTA, the PBM binding z-score was 1.15. TCGAGTAGGTTACGGGGTCATTCAGGGATGAAGA showed a PBM binding z-score of 6.34. Sequence AGTCAAAGTTCAGTAGGTAACGTAAGATTCAGCT has a PBM binding z-score of 2.4. With CCTGCTAGGTCTATGGTCAGCTAAAGCAGCTCGC the PBM binding z-score was -0.536. CGTCTAAGGTCAAGGTCAGTGAAAGAGACTCGAA showed a PBM binding z-score of 5. CAAACTAGGTCACGAAAGGGCAAAGTCGAATGAC gave a PBM binding z-score of 5.28. Work on CGAACTAGGTCACCAGGACACTGAAGAGGTTGGA yielded a PBM binding z-score of 2.56. For CTAGGTAGGTTAAGGGGGTCATTCAGTTTGAAAG, the PBM binding z-score was 7.24. Work on CGCACTAGGTCAAAGGACAGTGAAAGGCGACGTA yielded a PBM binding z-score of 1.35. ATATGTAGGTAAGGGTCATTCAGAAAGTAGGGAA was tested, and the PBM binding z-score was 4.1. In the case of CGAACTAAGTCATCCAGGACAGTGAATACATTGA, the PBM binding z-score is reported as 0.524. CAAACTAGGTCACGAAAGGTCAAAATCGAATGAC was tested, and the PBM binding z-score was 6.51. For TAGCCTAGGTCAGATCGGGGCAGTATACGCTATA, the PBM binding z-score was 1.56. Sequence CGAACTAGGCCACCAGGACAGTGAAGAGGTTGGA has a PBM binding z-score of -0.817. CAAACTAGGTCACGAAAGGTCAAAGCCGAATGAC was tested, and the PBM binding z-score was 6.5. TCAAGTAGGTTACGGGGGCATTCAGGGATGAAGA was tested, and the PBM binding z-score was 4.11. With ACCAGCAGGCCAAGGGTCACTCAAGATTAGTCCG the PBM binding z-score was 2.47. For CGAACTAGGCCAAAGGACAGTGAAAGGCGACGTA, the PBM binding z-score was -0.722. CCTACTGGGCCAAAGGTCCTTGATTCCAATGCTC gave a PBM binding z-score of -0.303. For CCCAGTAGGTTACGAGGGGGCATTCAGTGCGAAT, the PBM binding z-score was 5.29. ATCTAAAGGTCGAAGGTGAGTATACCCACCCGAA showed a PBM binding z-score of 2.95. Work on GTACCAAGGTGAATAGGTCGTTGATGAGTAGGCG yielded a PBM binding z-score of 0.95. CCTAGTAGGTTATGGGGCATTCAGGCAACGGTGA was tested, and the PBM binding z-score was 0.233. Work on CTCCAAAGGTCGGTTGAGGTGAGTATACGGATAA yielded a PBM binding z-score of 2.42. Work on CGTCAAAGTTCAAGCTAACGTAACAGAAAGCAGC yielded a PBM binding z-score of 4.18. For CGAACTAGGTCAAAGGACAGTGGAAGGCGACGTA, the PBM binding z-score was 1.21. ATACGTAGGTTATCGGGTCATTCAGTTTGCGCAT was tested, and the PBM binding z-score was 5.06. CCTACTGGGCCACGTAAGGTCATTGATTCAGTGA gave a PBM binding z-score of 3.69. ATCGAAAGGTCGTCGAGGTGAGTATACACCGTTT showed a PBM binding z-score of 5.7. In the case of ATATGTAGGTTACGTCCGGGTCATTCAGGCTATG, the PBM binding z-score is reported as 4.14. For GCTGCTAGGTCATGTTGGTCAGCTAACGGGTACG, the PBM binding z-score was 2.15. In the case of CCTACTGGGCCAAAGGTCATTGACTCCAATGCTC, the PBM binding z-score is reported as 4.58. With CCGAGTAGGTTACGAAGGGGCATTCAGTGCGAAT the PBM binding z-score was 3.08. For CTATGTAGGTTAAGGGGGTCATACAGTTTGAAAG, the PBM binding z-score was 7.05. For GCTTACGGGTCAAAGGTTAAAGCATGAATAGAAT, the PBM binding z-score was 5.38. For ACTAGTTGCTCAGCTGAGGTCACACACAATTCGG, the PBM binding z-score was 3.65. Work on CCTACTGGGCCATTAAGAGGTCATTGATCATATG yielded a PBM binding z-score of 3.95. CGAACTAGGTCATCGAGGACAGTGAATACATTGA was tested, and the PBM binding z-score was 6.12. For CGTCAAAGTTCAAGTTAACGTAACAGAAAGCAGC, the PBM binding z-score was 4.32.
